Test results as given in PubChem BioAssay (NCI).
Compounds without any hit were thinned out: in the full panel of roughly 83,000, 20% have a hit.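 The test compound was applied at a single concentration to cells in 96-well plates for 48 hours, and percent growth was recorded.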 Values without a mark were called inactive. The source made the active and inactive calls. The calls were made as follows: active = growth percent below 10; inactive = the rest.

tested on: OVCAR-5 ovarian; experiment: NCI-60 one-dose screen, 48 h (100 = growth as untreated, 0 = no growth, -100 = all killed); details: 10 µM

Question: Which growth does the source give for c1ccc([C@H]2CN3CCSC3=N2)cc1 here?
Answer: 87.2%

Question: Which growth does the source give for Cc1nc2ccc(CN(C)c3ccc(C(=O)N[C@@H](CCC(=O)O)C(=O)O)s3)cc2c(=O)[nH]1 here?
Answer: 67.6%

Question: COc1ccc(OC)c(/C=C/c2nc(SCc3ccccc3)n(-c3ccc(Cl)cc3)n2)c1 was tested. Which growth did it give?
Answer: 102%

Question: How did the growth turn out when COc1cc(Cc2cc(-c3ccc(Cl)cc3)n[nH]c2=O)ccc1O was run?
Answer: 115%

Question: With CN(C)C(=S)N/N=C\C=N/NC(=S)N(C)C as the compound, how does the growth read?
Answer: 95.2%

Question: For COc1ccc(N=C2C(=Nc3ccc(OC)cc3)N(c3ccc(N(C)C)cc3)C(=S)N2c2ccc(OC)cc2)cc1, which growth is on record?
Answer: 34.9%

Question: Which growth does the source give for COC(=O)[C@@H]1[C@H](O)[C@H](C)[C@H](O)[C@@](C)(O)/C=C\C=C(C)C(=O)Nc2c(C)c(OC(C)=O)c3c(c2O)C(=O)C(C)=C2OCOC(=C23)C(C)=C[C@@](C)(O)[C@H](O)[C@@H](C)[C@H]1OC(C)=O here?
Answer: 97.7%

Question: Which growth does the source give for COc1cccc(C2C3=C(COC3=O)N(CCO)c3cc(OC)ccc32)c1 (configuration not stated) here?
Answer: 27.5%

Question: CCc1ccc2c(c1)N(CCO)C1=C(C(=O)OC1)C2c1ccccc1 (configuration not stated) was tested. Which growth did it give?
Answer: 93.9%

Question: For CO/N=C(/C(=O)NC1C(=O)N2C(C(=O)O)=C(COC(N)=O)CSC12)c1ccco1 (configuration not stated), which growth is on record?
Answer: 108%

Question: With COc1ccc(N2C(=O)C3c4[nH]c5ccc(OCc6ccccc6)cc5c4C4CCC(C(C)C)CC4C3C2=O)cc1 (configuration not stated) as the compound, how does the growth read?
Answer: 84.4%

Question: For CCOC(=O)C1CCc2c(ccc3ccccc23)N1CCC#N (configuration not stated), which growth is on record?
Answer: 107%

Question: For CN(C)CCN1C(=O)c2cccc3cc(N)cc(c23)C1=O, which growth is on record?
Answer: 47.2%

Question: For CN1CC[C@@H](c2c(O)cc(O)c3c(=O)cc(-c4ccccc4Cl)oc23)[C@@H](O)C1, which growth is on record?
Answer: 16.4%

Question: For O=C(/C=C/c1cc2ccccc2[nH]c1=O)c1ccc2c(c1)OCO2, which growth is on record?
Answer: 104%

Question: Which growth does the source give for CCCC1(CC(=O)O)OCCc2c1[nH]c1ccccc21 (configuration not stated) here?
Answer: 88.6%

Question: How did the growth turn out when C=C(Cl)[C@@](Cl)(CBr)CC[C@@H](Br)C(C)(C)Cl was run?
Answer: -46.3% (active)

Question: For CC1CN(Cc2ccccc2)C(=O)NC1=O (configuration not stated), which growth is on record?
Answer: 115%

Question: Which growth does the source give for Cc1cccc2c(NCCN(C)C)c3cccc(C(=O)NCCN(C)C)c3nc12 here?
Answer: 26.1%

Question: O=C(CCCCCCC(=O)Nc1cccnc1)NO was tested. Which growth did it give?
Answer: 60.8%

Question: How did the growth turn out when O=C1OCC2=C1C(c1cccc(Br)c1)c1cc3c(cc1N2CCO)CCC3 (configuration not stated) was run?
Answer: 22.4%

Question: O=C(CNC(=O)OCc1ccccc1)NCC(=O)Oc1ccc([N+](=O)[O-])cc1 was tested. Which growth did it give?
Answer: 109%

Question: With CC(C)C[C@H](NC(=O)[C@H](Cc1cccc2ccccc12)NS(=O)(=O)c1cccc2cccnc12)B(O)O as the compound, how does the growth read?
Answer: -57.6% (active)

Question: With COc1cc(NC(=O)CSc2nc3ccccc3c(=O)n2CCc2ccccc2)cc(OC)c1OC as the compound, how does the growth read?
Answer: 65.9%

Question: For COc1cc(OC)cc(-c2cncn2-c2ccc(-c3nc4cc(OC)cc(OC)c4s3)cc2)c1, which growth is on record?
Answer: 99.9%

Question: With COc1ccc(OC)c2c1C(=O)CC2C (configuration not stated) as the compound, how does the growth read?
Answer: 112%

Question: Nc1ncn(C2OC(CO)C(O)C2O)c(=O)n1 (configuration not stated) was tested. Which growth did it give?
Answer: 85.9%

Question: With N#Cc1c(C#N)c(SSc2c(C#N)c(C#N)c(N)n2-c2ccccc2)n(-c2ccccc2)c1N as the compound, how does the growth read?
Answer: 91.8%

Question: Which growth does the source give for CCCCCCCCCCCCCCCCCCOCC(COCCOCC[N+]1(CCCCCC(=O)[O-])CCCC1)Oc1ncccn1 (configuration not stated) here?
Answer: -0.76% (active)

Question: For O=C1NC(=O)N(Cc2ccccc2)CC1Br (configuration not stated), which growth is on record?
Answer: 85.3%

Question: How did the growth turn out when C=C(NC(=O)C(=C)NC(=O)c1csc(C2=NC3c4csc(n4)C4NC(=O)c5csc(n5)C(C(C)(O)C(C)O)NC(=O)C5CSC(=N5)/C(=C/C)NC(=O)C(C(C)O)NC(=O)c5csc(n5)C3(CC2)NC(=O)C(C)NC(=O)C(=C)NC(=O)C(=C)NC(=O)C(C(C)C)NC2C=Cc3c(C(C)O)cc(nc3C2O)C(=O)OC4C)n1)C(N)=O (configuration not stated) was run?
Answer: 52.6%

Question: C/C(=N\Nc1nc2ccccc2s1)c1ccncn1 was tested. Which growth did it give?
Answer: 38.9%
